# Source: ChEMBL document CHEMBL4513216, “Probing the Open Global Health Chemical Diversity Library for Multistage-Active Starting Points for Next-Generation Antimalarials” (ACS Infect Dis, 2020)
# Screen size: about 65,000 compounds; about 2,100 (3.2%) showed an effect of 50% or more. The median lay at about -52%. Shown is part of a subset that was picked to be rich in strong results.
# Tested on: Plasmodium falciparum
# Assay: Screen against P. falciparum Asexual Blood Stage (ABS), at 5uM
# Assay type: functional, Dd2
# Settings: tested at 5 uM
row,Compound,INHIBITION [%]
1,Cc1ccc2[nH]c(CN(C)Cc3n[nH]c4c3CCC4)nc2c1,82.3
2,Cc1cn2c(n1)C(CNCC1=Cc3ccccc3OC1)CCC2 (stereo not drawn),79
3,COc1ccc(CNC(C)Cn2cccn2)cc1OC (stereo not drawn),-66.8
4,O=C1CSC(c2ccc(F)c(Cl)c2)c2c(n(C3CCOCC3)[nH]c2=O)N1 (stereo not drawn),-35.3
5,CN(C)C(=O)[C@@H]1CC[C@@H]2[C@@H](CCN2Cc2ccccn2)O1,-97.6
6,CCN1CCC2(CC1)CC(NCc1ccncc1)c1ccccc1O2 (stereo not drawn),77.7
7,Cc1sc2nc(CCN)nc(N3CCC(N4CCCC4)CC3)c2c1C,84.3
8,O=C1CC2(CCCNC2)C(=O)N1Cc1ccccc1 (stereo not drawn),-15.7
9,CC1CCN(C[C@H]2CN3CC[C@H]2C[C@@H]3CNC(=O)c2ccco2)CC1,-36.5
10,CCn1cc(CN2CCCN(C(=O)Cc3cccs3)CC2)cn1,-85.9
11,CC(Cn1cccn1)NCc1nc(-c2cccs2)no1 (stereo not drawn),-230
12,CN1CC=C(c2noc(CCC(=O)N3CCc4ccccc43)n2)CC1,-88.8
13,CCc1cc(CNCc2ccccc2N(C)C2CCN(C)CC2)on1,74.5
14,CCN1CCN(c2cncc(Cl)n2)CC1,-13.6
15,COc1ccc(CN2C[C@H]3C[C@H](CN(C)C)O[C@H]3C2)cc1,79.6
16,CCC(O)Cn1cc(C2=CCN(Cc3ccc(OC)cc3)CC2)cn1 (stereo not drawn),68.7
17,CNc1cc(C)nc(N2C[C@H](C3CC3)[C@@H](N)C2)n1,88.3
18,Cn1ncc2c1NC(=O)CSC2c1ccccc1Cl (stereo not drawn),-82.5
19,CN1CCCC1CNC(=O)CCCOc1ccc(Cl)cc1 (stereo not drawn),78.2
20,COc1ncccc1CN1CC[C@H]2O[C@H](c3nnc(C)o3)CC[C@H]21,-73.1
21,CO[C@H]1CCN(S(=O)(=O)N(C)C)[C@@H]2CN(Cc3cccnc3)C[C@H]12,-7.26

row,Compound,INHIBITION [%]
1,O=C(C1CCC1)N1CCC2(CC1)CNCCO2,-16.3
2,COCC1CC2(CCN(c3ccccn3)CC2)CN1C(C)C (stereo not drawn),-41
3,O=S(=O)(c1cccnc1)N1C[C@@H]2COC[C@]2(CN2CCOCC2)C1,-111
4,O[C@@]1(c2ccccn2)CC[C@H]2CN(Cc3cccc(Cl)c3Cl)C[C@H]21,39.6
5,Cc1noc(C)c1CN1CC[C@H]2OCC[C@@]2(C(=O)NCC2CC2)C1,-139
6,CCOc1ccc(CN2CCCC(c3cc4ncccc4[nH]3)C2)cc1 (stereo not drawn),85
7,Cc1nc2c(c(NC3CCN(Cc4ccccc4)CC3)n1)CCNCC2,78.7
8,CN(Cc1nc2ccsc2c(=O)[nH]1)C[C@@H]1CCCN2CCCC[C@H]12,-20.7
9,Cn1cc(CN2C[C@H]3CCC[C@@H](CNc4ncccn4)[C@H]3C2)cn1,-87.3
10,c1cncc(N2CCOCC3(CCCN(Cc4cccs4)C3)C2)c1 (stereo not drawn),55.5
11,CCN1CCN(Cc2nc(C)no2)CC1,-11.7
12,Cc1nc(=O)c(CC(=O)N2C[C@H]3CC[C@@H](C2)N(CC2CCC2)C3)c(C)[nH]1,-89.5
13,Cc1nc(-c2cccc(N3CCC(N4CCCC4)CC3)c2)cs1,71.6
14,O=C(Cc1ccccc1)N1CCN(Cc2noc(C3CC3)n2)CC1,-62.4
15,Cc1cnc(N2CCOC3(CCCN(CC(=O)N(C)C)C3)C2)nc1 (stereo not drawn),-6.47
16,O=C1CO[C@@H]2CN(C3CCOCC3)C[C@H]2N1Cc1ccncc1,-24.5
17,Cc1cc(C)c(CNc2cnc3ccccc3n2)c(=O)[nH]1,12.9
18,COCCN1CCCC12CCN(c1ncccn1)CC2,-0.324
19,Cc1cccc(NC(=O)N2CCC(CO)(Nc3ccccc3)CC2)c1,-38.235
20,Fc1cccc(O[C@@H]2C[C@H]3CN(Cc4ccncc4)CCN3C2)c1,-111
21,COCC1COCCC12CCN(C(=O)Cc1cccc(OC)c1)CC2 (stereo not drawn),-3.52

row,Compound,INHIBITION [%]
1,Cc1ccc(CN2C[C@@H]3CN(c4ncc(F)cn4)C[C@@H]3C2)cc1,-37
2,CS(=O)(=O)N1CCN(CC2CC2)c2ncccc2C1,-25.9
3,CCOCCN1CCO[C@H]2[C@H](OCc3ccccn3)CC[C@@H]21,-65.4
4,Cc1cccc(CN2C[C@@H]3COC[C@]3(COCC(=O)N(C)C)C2)n1,-104
5,CC(C)C(=O)N1C[C@H]2CCCN[C@H]2C1,28.1
6,Cc1sc2nc(CCN)nc(N3CC(N4CCCCC4)C3)c2c1C,81.6
7,CCCN1CC[C@@H]2OC[C@H](C(=O)Nc3cccnc3)C[C@@H]2C1,-131
8,COCCN(C)Cc1cc(Cl)ccc1OCC(O)CN1CCCCCC1 (stereo not drawn),83.9
9,O=C1CSC(c2ccccc2)c2c(n(C3CCOCC3)[nH]c2=O)N1 (stereo not drawn),-34.2
10,CCN1C[C@H]2[C@@H](C1)N(C(=O)Cc1ccsc1)CC[C@H]2OC,-31.1
11,Cc1cccc(CN2C[C@@H]3CCCO[C@@H]3[C@H](NS(C)(=O)=O)C2)n1,-63.9
12,Fc1ccc2[nH]c(C3CCCN3Cc3c[nH]cn3)nc2c1 (stereo not drawn),81
13,COc1ccc(CN2C[C@@H]3OCCN(c4ncccn4)[C@@H]3C2)cc1,-2.3
14,CN(C)[C@@H]1CCN(c2ncccn2)[C@H]1Cc1ccccc1,78.1
15,Cc1cc(C)c(N(CC(O)CNCc2ccccc2)S(C)(=O)=O)c(C)c1 (stereo not drawn),70.4
16,c1coc(CNc2ncc3c(n2)C2(CCNC2)COC3)c1 (stereo not drawn),-66
17,CCS(=O)(=O)N[C@@H]1CN(Cc2cc(C)on2)C[C@@H]2CCCO[C@@H]21,-96
18,c1cc(CN2CCN(Cc3ccon3)C3(CCCCC3)C2)no1,-126
19,CC(CNS(=O)(=O)c1cccc(Cl)c1)N1CCN(C)CC1 (stereo not drawn),78
20,Cc1cnc(N2C[C@H]3CCN(CC4CC4)C[C@H]3C2)nc1,65.5
21,Cc1ccc(C(=O)N2C[C@H](N3CCOCC3)[C@@H]3OCCC[C@@H]32)cn1,-62.2
